What all share (experiment): DAPPL (digital affinity profiling via proximity ligation, sequencing); 10 mM Tris-HCl pH 7.5, 50 mM NaCl, 1 mM DTT, 4% glycerol, room temperature, 30 min; GST-TFs on glutathione beads, 16-mer random dsDNA library, 0.1% formaldehyde crosslink after washing; high values mean tight binding
What all share (conditions): protein: recombinant; tags: N-terminal GST; dsDNA, one strand shown

For one experiment, the target named is T1, ERF (Homo sapiens, UniProt P50548 1-548).
T1 sequence: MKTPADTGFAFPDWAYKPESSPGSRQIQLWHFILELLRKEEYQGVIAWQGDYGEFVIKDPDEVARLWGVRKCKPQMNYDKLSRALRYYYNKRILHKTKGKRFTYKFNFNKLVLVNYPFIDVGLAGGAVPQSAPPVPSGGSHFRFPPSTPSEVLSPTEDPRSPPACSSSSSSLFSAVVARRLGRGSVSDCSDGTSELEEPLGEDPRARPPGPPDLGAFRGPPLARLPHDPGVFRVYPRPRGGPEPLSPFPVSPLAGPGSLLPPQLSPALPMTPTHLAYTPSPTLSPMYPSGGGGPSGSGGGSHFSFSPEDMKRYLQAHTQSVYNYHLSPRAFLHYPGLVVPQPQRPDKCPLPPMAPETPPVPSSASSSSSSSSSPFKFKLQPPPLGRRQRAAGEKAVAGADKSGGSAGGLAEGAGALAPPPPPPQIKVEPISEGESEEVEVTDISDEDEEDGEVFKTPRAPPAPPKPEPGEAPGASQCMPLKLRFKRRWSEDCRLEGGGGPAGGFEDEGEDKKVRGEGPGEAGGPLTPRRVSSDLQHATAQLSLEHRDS
The essentials:
(§1)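 Sequencing on an Illumina NextSeq500 followed washing, crosslinking with 0.1% formaldehyde, proximity ligation (BsaI/T4 ligase, 1 h, 37 °C) and PCR amplification of pools that had been incubated for 30 min at room temperature with 200 nmole of a random double-stranded 16-mer DNA library in Tris/NaCl/DTT/glycerol buffer. Each pool held DNA-barcoded human transcription factors, expressed in yeast as GST fusions and captured on glutathione beads, plus a tag-only sample. Binding signal is a hexamer's read frequency for a factor divided by its frequency in the tag-only sample.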

The next experiment addresses T2, ETV3L (Homo sapiens, UniProt Q6ZN32 1-361).
T2 sequence: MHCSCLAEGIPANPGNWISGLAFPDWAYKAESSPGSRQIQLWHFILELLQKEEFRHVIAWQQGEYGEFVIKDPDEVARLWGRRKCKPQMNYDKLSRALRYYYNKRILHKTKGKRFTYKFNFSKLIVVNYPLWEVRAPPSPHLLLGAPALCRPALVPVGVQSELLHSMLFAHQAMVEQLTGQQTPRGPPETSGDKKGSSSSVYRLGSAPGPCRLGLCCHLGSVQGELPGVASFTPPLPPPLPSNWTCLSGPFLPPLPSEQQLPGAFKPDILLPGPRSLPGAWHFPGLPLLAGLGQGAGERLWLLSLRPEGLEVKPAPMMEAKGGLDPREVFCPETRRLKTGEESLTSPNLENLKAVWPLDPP
An outline of the steps: as §1

The next experiment concerns the target T3, ETS2 (Homo sapiens, UniProt P15036 1-469).
T3 sequence: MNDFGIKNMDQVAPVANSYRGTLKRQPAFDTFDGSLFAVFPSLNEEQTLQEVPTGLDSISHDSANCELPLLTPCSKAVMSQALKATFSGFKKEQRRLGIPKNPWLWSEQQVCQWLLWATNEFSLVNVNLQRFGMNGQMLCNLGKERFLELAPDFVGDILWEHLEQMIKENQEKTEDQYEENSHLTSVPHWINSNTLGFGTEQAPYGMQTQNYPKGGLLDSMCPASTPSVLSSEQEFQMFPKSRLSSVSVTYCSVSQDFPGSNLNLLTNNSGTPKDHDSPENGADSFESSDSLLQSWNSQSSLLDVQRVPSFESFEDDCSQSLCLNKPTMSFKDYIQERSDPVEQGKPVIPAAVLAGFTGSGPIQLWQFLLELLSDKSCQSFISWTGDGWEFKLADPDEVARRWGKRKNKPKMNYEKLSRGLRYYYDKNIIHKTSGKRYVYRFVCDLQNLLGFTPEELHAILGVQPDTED
An outline of the steps:
as §1

The target in another experiment is T4, SPDEF (Homo sapiens, UniProt O95238 1-335).
T4 sequence: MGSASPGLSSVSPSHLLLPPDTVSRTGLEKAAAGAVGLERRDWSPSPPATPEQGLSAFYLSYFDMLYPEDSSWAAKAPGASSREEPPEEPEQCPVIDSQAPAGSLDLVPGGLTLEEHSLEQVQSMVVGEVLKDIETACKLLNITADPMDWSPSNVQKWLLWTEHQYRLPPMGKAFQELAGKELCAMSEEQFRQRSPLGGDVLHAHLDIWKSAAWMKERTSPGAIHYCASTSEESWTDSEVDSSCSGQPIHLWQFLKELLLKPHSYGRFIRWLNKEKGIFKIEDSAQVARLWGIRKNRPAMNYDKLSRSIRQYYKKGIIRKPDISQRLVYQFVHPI
An outline of the steps:
as §1

A further experiment concerns the target T5, ETV7 (Homo sapiens, UniProt Q9Y603 1-341).
T5 sequence: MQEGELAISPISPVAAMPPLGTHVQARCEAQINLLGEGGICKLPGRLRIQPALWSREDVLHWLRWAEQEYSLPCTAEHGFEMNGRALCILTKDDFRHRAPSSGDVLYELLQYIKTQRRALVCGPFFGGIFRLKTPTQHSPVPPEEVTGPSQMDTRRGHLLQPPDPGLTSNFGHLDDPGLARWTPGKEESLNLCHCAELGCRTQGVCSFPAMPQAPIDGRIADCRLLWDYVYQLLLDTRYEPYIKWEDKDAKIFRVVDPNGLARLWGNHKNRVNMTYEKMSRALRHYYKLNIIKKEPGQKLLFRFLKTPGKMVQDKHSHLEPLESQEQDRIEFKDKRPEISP
The essentials: as §1

The target of a further experiment is T6, ELF5 (Homo sapiens, UniProt Q9UKW6-2 1-255).
T6 sequence: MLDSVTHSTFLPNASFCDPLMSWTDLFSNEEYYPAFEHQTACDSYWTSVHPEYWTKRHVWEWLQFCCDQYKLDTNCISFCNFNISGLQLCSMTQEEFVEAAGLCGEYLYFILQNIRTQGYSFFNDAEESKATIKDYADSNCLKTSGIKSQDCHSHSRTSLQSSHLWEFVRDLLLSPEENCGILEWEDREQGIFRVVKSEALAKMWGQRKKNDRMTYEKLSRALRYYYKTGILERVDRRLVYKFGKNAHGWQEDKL
An outline of the steps:
as §1

A further experiment concerns the target T7, ETV3 (Homo sapiens, UniProt P41162-2 1-143).
T7 sequence: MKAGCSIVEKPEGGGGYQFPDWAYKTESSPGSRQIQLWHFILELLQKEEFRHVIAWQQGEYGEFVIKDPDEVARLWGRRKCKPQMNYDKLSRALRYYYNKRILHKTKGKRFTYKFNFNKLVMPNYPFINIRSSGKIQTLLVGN
The essentials: as §1

The next experiment has as its target ETV6 (Homo sapiens, UniProt P41212 1-452). The essentials:
as §1

Chain of ETV6 (P41212 whole entry): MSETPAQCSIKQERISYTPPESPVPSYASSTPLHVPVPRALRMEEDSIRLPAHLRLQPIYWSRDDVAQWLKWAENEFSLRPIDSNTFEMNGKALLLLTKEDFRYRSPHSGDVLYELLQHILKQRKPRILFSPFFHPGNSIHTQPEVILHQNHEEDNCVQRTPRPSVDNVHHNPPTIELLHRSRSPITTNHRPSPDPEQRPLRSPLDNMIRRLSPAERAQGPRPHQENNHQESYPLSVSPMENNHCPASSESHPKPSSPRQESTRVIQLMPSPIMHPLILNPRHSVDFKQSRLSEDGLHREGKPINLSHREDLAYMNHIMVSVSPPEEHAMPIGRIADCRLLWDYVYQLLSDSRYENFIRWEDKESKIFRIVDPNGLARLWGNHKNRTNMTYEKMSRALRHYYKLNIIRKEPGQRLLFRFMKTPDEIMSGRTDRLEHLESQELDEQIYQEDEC

With ACTTAC, the binding signal was 1.08 fold enrichment (6-mer frequency, TF over GST control) in the experiment with ERF; 1.09 fold enrichment (6-mer frequency, TF over GST control) with ETV3L; 1.14 fold enrichment (6-mer frequency, TF over GST control) in the experiment with ETS2; 1.13 fold enrichment (6-mer frequency, TF over GST control) with SPDEF; 1.14 fold enrichment (6-mer frequency, TF over GST control) with ETV7; 1.21 fold enrichment (6-mer frequency, TF over GST control) in the experiment with ELF5. Also, the binding signal with ETV3 was 1.09 fold enrichment (6-mer frequency, TF over GST control); with ETV6, 1.13 fold enrichment (6-mer frequency, TF over GST control).

Regarding ATTCAA, the binding signal with ERF is 1.38 fold enrichment (6-mer frequency, TF over GST control); with ETV3L, 1.34 fold enrichment (6-mer frequency, TF over GST control); with ETS2, 1.36 fold enrichment (6-mer frequency, TF over GST control); with SPDEF it was 1.31 fold enrichment (6-mer frequency, TF over GST control); with ETV7, 1.19 fold enrichment (6-mer frequency, TF over GST control); in the experiment with ELF5, 1.24 fold enrichment (6-mer frequency, TF over GST control). Also, the binding signal in the experiment with ETV3 was 1.37 fold enrichment (6-mer frequency, TF over GST control); in the experiment with ETV6 it was 1.33 fold enrichment (6-mer frequency, TF over GST control).

With TAGCGG, the binding signal in the experiment with ERF is 1.1 fold enrichment (6-mer frequency, TF over GST control); with ETV3L it was 1.12 fold enrichment (6-mer frequency, TF over GST control); with ETS2, 1.13 fold enrichment (6-mer frequency, TF over GST control); with SPDEF it was 1.1 fold enrichment (6-mer frequency, TF over GST control); with ETV7 it was 1.12 fold enrichment (6-mer frequency, TF over GST control); in the experiment with ELF5, 1.12 fold enrichment (6-mer frequency, TF over GST control). Further, the binding signal with ETV3 was 1.09 fold enrichment (6-mer frequency, TF over GST control); with ETV6, 1.12 fold enrichment (6-mer frequency, TF over GST control).

Regarding AAGCTA, the binding signal with ERF was 1.18 fold enrichment (6-mer frequency, TF over GST control); in the experiment with ETV3L, 1.2 fold enrichment (6-mer frequency, TF over GST control); in the experiment with ETS2 it was 1.14 fold enrichment (6-mer frequency, TF over GST control); with SPDEF, 1.16 fold enrichment (6-mer frequency, TF over GST control); with ETV7, 1.2 fold enrichment (6-mer frequency, TF over GST control); in the experiment with ELF5, 1.11 fold enrichment (6-mer frequency, TF over GST control). Moreover, the binding signal is 1.2 fold enrichment (6-mer frequency, TF over GST control) with ETV3 and 1.1 fold enrichment (6-mer frequency, TF over GST control) in the experiment with ETV6.

Regarding TACAAT, the binding signal with ERF is 1.31 fold enrichment (6-mer frequency, TF over GST control); in the experiment with ETV3L it was 1.25 fold enrichment (6-mer frequency, TF over GST control); with ETS2 it was 1.34 fold enrichment (6-mer frequency, TF over GST control); in the experiment with SPDEF, 1.28 fold enrichment (6-mer frequency, TF over GST control); with ETV7 it was 1.24 fold enrichment (6-mer frequency, TF over GST control); with ELF5 it was 1.24 fold enrichment (6-mer frequency, TF over GST control). In addition, the binding signal in the experiment with ETV3 was 1.28 fold enrichment (6-mer frequency, TF over GST control); with ETV6 it was 1.26 fold enrichment (6-mer frequency, TF over GST control).

Turning to CCACGC, the binding signal with ERF is 1.12 fold enrichment (6-mer frequency, TF over GST control); with ETV3L, 1.17 fold enrichment (6-mer frequency, TF over GST control); with ETS2, 1.24 fold enrichment (6-mer frequency, TF over GST control); with SPDEF, 1.17 fold enrichment (6-mer frequency, TF over GST control); in the experiment with ETV7, 1.15 fold enrichment (6-mer frequency, TF over GST control); in the experiment with ELF5, 1.11 fold enrichment (6-mer frequency, TF over GST control). Also, the binding signal is 1.16 fold enrichment (6-mer frequency, TF over GST control) with ETV3 and 1.15 fold enrichment (6-mer frequency, TF over GST control) in the experiment with ETV6.

The values above are taken from article PMC7862700, “An all-to-all approach to the identification of sequence-specific readers for epigenetic DNA modifications on cytosine”.
